# Screening results as filed in PubChem.
# Compounds with a hit are over-represented: about 10% of the library has one in this group of screens.
# BAZ2B block – inhibitors of human BAZ2B bromodomain. AlphaScreen BAZ2B-H3K14Ac peptide displacement. Potency, µM (doses to about 114 µM), without a hit: top-dose activity change, negative = inhibition, hits mostly inhibitors. actives 4.4% (n = 360,000); further: on the % scale 0 is the no-effect control and ±100 the full control effect; nearly all actives have a fitted effect of over 60% in size
#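 In this displacement format the biotinylated H3(5-23) peptide acetylated at Lys14 serves as ligand at 50 nM, with BAZ2B at 50 nM in PBS pH 7.4 containing 0.01% Tween-20. Donor and acceptor beads are 10 ug/mL final.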
# GLS inh – glutaminase GLS (human) inhibition; Potency, µM (series often up to 45.5 µM), for the others: top-dose activity change, negative = inhibition, most hits filed as inhibitors; GLS enzymatic activity, qHTS titration; actives 0.21% (n = 410,000); AID 624170; O94925; further: on the % scale 0 is the no-effect control and ±100 the full control effect
#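 Compounds were pin-transferred onto hKGA, after which L-glutamine (1 mM solution) and a detection mix of glutamate oxidase, HRP and Amplex Red were added. Initial and 30 min RT fluorescence reads were collected.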
# G9a inh – G9a (human) methyltransferase inhibition | Q96KQ7 | G9a H3K9 monomethylation, AlphaScreen, 2 h | Potency, µM (top dose mostly 102 µM), without a hit: top-dose activity, negative = inhibition, usual class: inhibitors | actives 8.8% (n = 350,000) | AID 504332; further: on the % scale 0 is the no-effect control and ±100 the full control effect; nearly all actives have a fitted effect of over 75% in size
#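 Methyltransferase reactions run at room temperature for 2 h (20 nM enzyme, 500 nM biotin-H3K9 peptide, 20 uM SAM) after a 15 min compound preincubation; product detected by AlphaScreen beads and anti-H3K9me1 antibody.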
# JMJD2A Tudor – JMJD2A Tudor domain (human) inhibition | O75164 | AlphaScreen JMJD2A-Tudor / H3K4me3 peptide binding | Potency, µM (series often up to 114 µM), inactives show top-dose activity change, negative = inhibition, usual class: inhibitors | actives 4.4% (n = 390,000); further: on the % scale 0 is the no-effect control and ±100 the full control effect; nearly all actives have a fitted effect of over 50% in size
# HP1b chromo inh – HP1-beta chromodomain-methylated histone interaction inhibition; AlphaScreen HP1-beta / biotin-H3K9me3 peptide binding; Potency, µM (titrated, usually from 114 µM), without a hit: at the top dose activity change, negative = inhibition, most hits filed as inhibitors; AID 540317; P83916; actives 0.56% (n = 390,000); further: nearly all actives have a fitted effect of over 70% in size
#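 HP1-beta protein (50 nM final) preincubated 30 min at room temperature with biotinylated H3(1-18)K9me3 peptide (50 nM) in PBS pH 7.4, 0.01% Tween-20, then compound added for 30 min. AlphaScreen streptavidin donor/nickel chelate acceptor beads (10 ug/mL final), 30 min dark, luminescence read.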
# L3MBTL1 inh – L3MBTL1 (human) inhibition. Q9Y468. AlphaScreen L3MBTL1–H3K9me1 peptide binding. Potency, µM (series often up to 57.1 µM), for the others: top-dose activity, negative = inhibition, usual class: inhibitors. actives 0.66% (n = 230,000). AID 485360; further: on the % scale 0 is the no-effect control and ±100 the full control effect; nearly all actives have a fitted effect of over 60% in size
# Target sequence (Q9Y468 whole entry, looked up): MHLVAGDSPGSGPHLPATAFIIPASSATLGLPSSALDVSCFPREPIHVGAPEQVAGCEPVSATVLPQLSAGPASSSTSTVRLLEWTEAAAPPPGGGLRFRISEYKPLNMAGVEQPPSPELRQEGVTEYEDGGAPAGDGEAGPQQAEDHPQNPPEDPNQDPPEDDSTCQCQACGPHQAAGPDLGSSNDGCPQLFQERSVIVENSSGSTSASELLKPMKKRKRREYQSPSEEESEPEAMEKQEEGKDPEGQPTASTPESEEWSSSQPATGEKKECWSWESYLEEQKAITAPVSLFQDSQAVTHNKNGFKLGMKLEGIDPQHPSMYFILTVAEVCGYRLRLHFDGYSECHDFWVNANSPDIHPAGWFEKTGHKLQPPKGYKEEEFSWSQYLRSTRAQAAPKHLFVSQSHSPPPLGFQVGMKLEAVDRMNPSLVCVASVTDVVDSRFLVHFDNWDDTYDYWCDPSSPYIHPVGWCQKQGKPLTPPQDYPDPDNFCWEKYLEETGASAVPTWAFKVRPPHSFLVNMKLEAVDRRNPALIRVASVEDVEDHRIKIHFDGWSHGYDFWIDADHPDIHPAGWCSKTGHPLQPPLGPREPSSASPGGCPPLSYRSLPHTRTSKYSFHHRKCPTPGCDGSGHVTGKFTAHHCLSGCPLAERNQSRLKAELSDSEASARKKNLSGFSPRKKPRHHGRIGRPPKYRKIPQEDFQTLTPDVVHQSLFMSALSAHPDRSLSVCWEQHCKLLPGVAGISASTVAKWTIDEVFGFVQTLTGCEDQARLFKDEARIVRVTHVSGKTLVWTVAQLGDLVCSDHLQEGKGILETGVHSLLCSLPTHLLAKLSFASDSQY
#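 L3MBTL1 50 nM + b-AHA-H3(1-15)K9me1 75 nM, 30 min RT; compound added, 30 min RT; streptavidin donor/Ni-chelate acceptor beads 10 ug/mL each final, 30 min RT dark; AlphaScreen read.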
# * hit, by the source's call; ? = inconclusive; / = not tested or not shown; [ ] = remark or other dose. The call rests on the fitted dose curve; in most records, active means well fitted curve in the direction sought with a large enough effect; inconclusive means small, poorly fitted or top-dose-only effect, or another doubt; inactive means no such curve, though single readings can be large; an effect the other way counts as inactive or inconclusive. Potency means the concentration at half of the fitted maximal effect.
SMILES,BAZ2B block,GLS inh,G9a inh,JMJD2A Tudor,HP1b chromo inh,L3MBTL1 inh
COc1ccc(-c2cnc(N)n2CC2CCCO2)cc1 (stereo not given),6%,1%,98%[59 µM],?,-1%,-14%
COc1ccc(NC(=O)Cn2c(=O)ccc3cc(S(=O)(=O)N4CCCC4)ccc32)cc1Cl,1%,3%,2%[59 µM],-14%,24%[57 µM],/
Cc1ccc(NC(=O)c2cc(S(=O)(=O)N3CCc4ccccc43)ccc2F)cc1Cl,-8%,-9%,-8%[59 µM],-23%,-1%,/
O=S(=O)(c1ccc2c(c1)OCO2)N1CCN(c2nc(-c3cccs3)nc3ccccc23)CC1,/,/,/,-10%,30%,/
CCN1c2ccccc2-c2nc(SCC(=O)Nc3c(C)cc(C)cc3C)ncc2S1(=O)=O,4%,-8%,1%[59 µM],-5%,2%,/
COc1ccc(NS(=O)(=O)c2ccc3c(c2)CCC(=O)N3)cc1,/,/,/,-13%,/,/
Fc1cccc(Cl)c1CNCCSc1nnnn1-c1ccccc1,11%,1%,-1%[59 µM],-7%,28%,/
COc1ccc(-c2nnc(SCC(=O)Oc3cccc(C)c3C)o2)cc1,-27%,0%,-33%[59 µM],-20%,13%,/
C/C(=N\NC(=O)C1COc2ccccc2O1)c1ccccn1 (stereo not given),25µM*,9%,15%[59 µM],50µM*,31%,?
COc1ccc(N2C(=O)C(CC(=O)Nc3ccc(Cl)cc3)N(Cc3ccc4c(c3)OCO4)C2=O)cc1 (stereo not given),-5%,11%,?,-12%,28%,/
O=S(=O)(NCCSCc1c(Cl)cccc1Cl)c1ccc2c(c1)OCCO2,-1%[57.1 µM],1%,39%,1%,36%,-6%
COCCCNCC(=O)c1c(N)n(Cc2ccccc2)c(=O)n(C)c1=O,?,4%,?,79µM*,-16%,2%
CCC1(C)NC(=O)N(CC(=O)Nc2sc3c(c2C(=O)OC)CCCCC3)C1=O (stereo not given),-26%,0%,50µM*,?,-24%,1%
O=C(CC1NCCNC1=O)Nc1ccc(F)c(Cl)c1 (stereo not given),-12%,-3%,10%[59 µM],-8%,20%,/
CCOc1cc(OCC)cc(C(=O)NCc2ccco2)c1,?,3%,18%,89µM*,-17%,-4%
CCOC(=O)Nc1c2ccccc2nc2ccccc12,2%,-3%,-2%,-13%,21%,2%
O=C1CC(c2nc(-c3cccc(Cl)c3)no2)CN1c1ccc2c(c1)OCCO2 (stereo not given),-15%,4%,-1%[59 µM],-24%,71%,/
O=C(NCCNCc1ccc(F)cc1)c1ccco1,50µM*,-4%,7.9µM*,3.5µM*,?,/
COc1ccnc(CSC(N)=Nc2ccc(F)cc2)c1,50µM*,15%,7.1µM*,22µM*,-11%,-3%
CCC(C)Sc1oc(-c2ccco2)nc1S(=O)(=O)c1ccc(C)cc1 (stereo not given),60%,4%,54%[59 µM],-1%,83%,/
Cn1c(NCCCN2CCOCC2)nc2c1c(=O)n(Cc1ccc(Cl)cc1)c(=O)n2C,?,16µM*,?,-34%,26%,-3%
O=C(NCc1nnc(-c2nc3ccccc3[nH]2)o1)C1CCCCC1,/,/,/,-4%,/,/
CC1C(=O)OC2C1CCC1(C)CCC(=O)C(C)C21 (stereo not given),13%,-3%,22µM*,50µM*,51%,/
CCN(CC)S(=O)(=O)c1ccc2c(c1)c(=O)c(C(=O)NCc1ccc(Cl)cc1)cn2C,/,-7%,-22%[59 µM],-12%,12%,/
COc1cccc(C2/C(=C(\O)c3ccc4c(c3)OCCO4)C(=O)C(=O)N2Cc2cccnc2)c1 (stereo not given),-36%,1%,56µM*,-14%,43%,/
